Consider 20 compounds from PubChem BioAssay AID743373 (National Center for Advancing Translational Sciences (NCATS), 2014).

“And” between values parts separate entries of the source, which are not always exact repeats. Identical values can stand only once. Records with an inconclusive call do not appear. The source made the active and inactive calls. Calls follow the shape of the dose curve; as a rule, active = well fitted inhibition curve with a large enough effect; inconclusive = small, poorly fitted or top-dose-only effect; inactive = flat fitted curve, though single readings scatter.

Sequence of Galactokinase (Homo sapiens) (P51570 whole entry, looked up): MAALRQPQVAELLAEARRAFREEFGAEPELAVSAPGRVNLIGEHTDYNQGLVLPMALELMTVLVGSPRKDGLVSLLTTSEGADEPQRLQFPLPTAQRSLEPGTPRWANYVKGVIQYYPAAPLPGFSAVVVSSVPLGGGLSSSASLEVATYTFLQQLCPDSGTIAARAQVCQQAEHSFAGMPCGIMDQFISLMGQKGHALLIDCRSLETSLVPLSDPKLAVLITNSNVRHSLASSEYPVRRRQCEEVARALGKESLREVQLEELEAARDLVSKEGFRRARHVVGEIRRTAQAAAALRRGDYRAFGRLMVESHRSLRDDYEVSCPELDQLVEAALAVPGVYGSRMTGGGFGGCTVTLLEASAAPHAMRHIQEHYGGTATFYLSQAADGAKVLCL

This test concerns the target Galactokinase (Homo sapiens) (UniProt P51570). Kind of test: qHTS for Inhibitors of Human Galactokinase (GALK): Confirmation Assay for SAR round 4. The note with it: recombinant GALK, ADP-Glo luminescence, 1 h; series mostly up to 57.5 µM; activity, negative = inhibition: at the top concentration. The text has this: Inherited deficiency of galactose-1-phosphate uridyltransferase (GALT) can result in a potentially lethal disorder called Classic Galactosemia (OMIM 230400). Several lines of evidence indicate that an elevated level of galactose-1-phosphate (gal-1-p), the product of galactokinase (GALK), is a major, if not sole, pathogenic mechanism in patients with classic galactosemia. Therefore, finding inhibitors of GALK is a potential novel therapy for this inherent metabolic disease and is the long term goal of this project. Active compounds observed in the qHTS GALK assay (AID: 1868) were cherry picked and re-screened for validation. GALK (provided by Kent Lai) was assayed using ATP and D-(+)-Galactose (Sigma-Aldrich cat# G0750) as substrates. Promega ADP-Glo technology was used to detect the ADP product formed after the kinase reaction. Kinase reactions with and without GALK were used as negative and positive controls together with Protein Tyrosine Phosphatase CD45 inhibitor (EMD Bioscience cat# 540215) which is shown to inhibit GALK activity. Decrease in activity corresponds to inhibition of the enzyme, the desired outcome for this assay. NIH Molecular Libraries Probe Production Network [MLPCN] NIH Chemical Genomics Center [NCGC] Grant: R03 MH085689-01 PI Name: Kent Lai, University of Utah
Two uL/well of ATP-buffer solution (35 uM ATP, 20mM HEPES pH8.0, 5 mM MgCl2, 60 mM NaCl, 1 mM DTT, 0.01% BSA final concentration) was dispensed into 1536-well, assay plates (Greiner, solid white medium-binding plates) with Aurora Discovery BioRAPTR Flying Reagent Dispenser (FRD; Beckton-Dickenson). Compound and control solution (23 nL) was transferred to the assay plate using the Kalypsys 1536-pin tool apparatus. Half uL/well GALK-galactose solution (5 nM GALK, 100 uM galactose, 20 mM HEPES pH8.0, 5 mM MgCl2, 60 mM NaCl, 1 mM DTT, 0.01% BSA final concentration) was then added using the FRD yielding a total kinase reaction volume of 2.5 uL/ well. After 1 hour of room temperature incubation, 2.5 uL ADP-Glo reagent A was added and incubated for 15 min. Five micorliter of ADP-Glo reagent B was then added per well and incubated for additional 15 min at room temperature. Luminescence was detected with the ViewLux plate reader (Perkin Elmer, Waltham, MA) using a 1 sec exposure time and 2x binning.
On to `CC1=C(C(=O)Nc2nc3ccccc3s2)C2(CCCC2)N=C(Nc2nc3ccccc3o2)N1`, for which the “activity, negative = inhibition” value is -18.2% (inactive).

As for `CC1=C(C(=O)Nc2noc3ccccc23)C(c2nn(C)cc2Cl)N=C(Nc2nc3ccccc3o2)N1` (stereo not given), the “activity, negative = inhibition” value was -1.71% (inactive).

Take `O=C1CCCC2=C1C(c1ccccc1Br)N=C(Nc1nc3ccccc3o1)N2` (stereo not given): the Potency was 4.32 µM (active).

Take `CC1=C(C(=O)Nc2nc3ccccc3s2)C(c2[nH]ncc2Cl)N=C(Nc2nc3ccccc3o2)N1` (stereo not given): the “activity, negative = inhibition” value was -7.24% (inactive).

Turning to `CC1=C(C(=O)Nc2ccon2)C(c2ccccc2Br)N=C(Nc2nc3ccccc3o2)N1` (stereo not given), the Potency was 7.69 µM (active).

Consider `CC1=C(C(=O)Nc2nc3ccccc3s2)C(c2nn(C)cc2Cl)N=C(Nc2nc3ccccc3o2)N1` (stereo not given), for which the “activity, negative = inhibition” value is -5.67% (inactive).

For the compound `CC1=C(C(=O)Nc2noc3ccccc23)C2(CCCC2)N=C(Nc2nc3ccccc3o2)N1`, the “activity, negative = inhibition” value is -1.57% (inactive).

Turning to `CC1=C(C(=O)Nc2ccc(Cl)cc2)C(c2ccccc2Br)N=C(Nc2nc3ccccc3o2)N1` (stereo not given), the “activity, negative = inhibition” value was -26.9% (inactive).

With `CC1=C(C(=O)Nc2ccon2)C2(CCCC2)N=C(Nc2nc3ccccc3o2)N1`, the Potency was 7.69 µM (active).

As to `CNC(=O)C1=C(C)NC(Nc2nc3ccccc3o2)=NC12CCCC2`, the “activity, negative = inhibition” value was -10.4% (inactive).

Regarding `CC1=C(C(=O)NC2CCCC2)C(c2[nH]ncc2Cl)N=C(Nc2nc3ccccc3o2)N1` (stereo not given), the “activity, negative = inhibition” value was -11.9% (inactive).

Regarding `O=C1CCCC2=C1C(c1ccncc1Cl)N=C(Nc1nc3ccccc3o1)N2` (stereo not given), the Potency is 10.9 µM (active).

Regarding `O=C1CCCC2=C1C(c1[nH]ncc1Br)N=C(Nc1nc3ccccc3o1)N2` (stereo not given), the Potency is 15.3 µM (active).

For `O=C1CCCC2=C1C(c1ccccc1Cl)N=C(Nc1nc3ccccc3o1)N2` (stereo not given), the Potency is 13.7 µM (active).

On to `O=C1CCCC2=C1C(c1ccccc1I)N=C(Nc1nc3ccccc3o1)N2` (stereo not given), for which the Potency is 3.06 µM (active).

As for `CC1=C(C(=O)Nc2nncs2)C(c2[nH]ncc2Cl)N=C(Nc2nc3ccccc3o2)N1` (stereo not given), the Potency was 7.69 µM (active).

For `O=C1C2=C(CN1c1ccccc1)NC(Nc1nc3ccccc3o1)=NC2c1ccccc1Cl` (stereo not given), the “activity, negative = inhibition” value was -7.05% (inactive).

As to `O=C1C2=C(CN1Cc1ccccc1)NC(Nc1nc3ccccc3o1)=NC2c1ccccc1Cl` (stereo not given), the “activity, negative = inhibition” value was -0.242% (inactive).

For the compound `O=C1CCCC2=C1C(c1[nH]ncc1Cl)N=C(Nc1nc3ccccc3o1)N2` (stereo not given), the Potency was 5.44 µM (active) and 6.85 µM (active).

As for `CC(C)CN1CC2=C(C1=O)C(c1ccccc1Cl)N=C(Nc1nc3ccccc3o1)N2` (stereo not given), the “activity, negative = inhibition” value was -14.9% (inactive).
